GPT2 inhibitor – GPT2 alanine aminotransferase inhibition; hit rate 0.25% among 100,000; Recombinant GPT2, coupled pyruvate oxidase/HRP Amplex Red fluorescence; Potency, µM (highest dose often 57.7 µM), for inactives: at the top dose activity change, negative = inhibition, usual class: inhibitors; Q8TD30; AID 1671188; further: nearly all actives have a fitted effect of over 60% in size
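Fluorescence read-out: pyruvate from GPT2 turnover coupled to pyruvate oxidase, HRP and Amplex Red (0.2mM ThPP, 0.2U/mL PO and HRP, 50uM Amplex final). Substrates 250uM a-KG, 2mM L-alanine; enzyme 10ng/uL; 30 min RT.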
Luciferase inh – inhibitors of firefly (Photinus pyralis) luciferase; hit rate 2.5% among 76,000; Potency, µM (highest dose often 115 µM), usual class: inhibitors; P08659; AID 1347043; purified P. pyralis luciferase, luminescence, biochemical; further: nearly all actives have a fitted effect of over 65% in size
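FLuc 10nM, D-luciferin 10uM, ATP 10uM, Mg acetate 10mM, Tris acetate pH 7.5, Tween/BSA; cpd qHTS; enzyme added last; CCD luminescence.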
HEK cytotox – cytotoxic compounds in HEK 293 cells | Potency, µM (doses to about 115 µM), for inactives: at the highest dose activity change, negative = cytotoxicity, actives largely listed as inhibitors | AID 1345083 | HEK 293 viability, ATP luminescence (CellTiter-Glo), 48-72 h | hit rate 6.6% among 94,000; further: nearly all actives have a fitted effect of over 60% in size
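Viability of HEK 293 cells, plated at 250 cells/well, was judged by cellular ATP after compound treatment for 48 or 72 hr. Luminescence was imaged 10 min after CellTiter-Glo addition at room temperature.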
3T3 cytotox – cytotoxic compounds in NIH 3T3 cells; Potency, µM (series often up to 96.7 µM), inactives show top-dose activity change, negative = cytotoxicity, hits mostly inhibitors; NIH 3T3 viability, CellTiter-Glo ATP luminescence, 48-72 h; hit rate 4.3% among 94,000; AID 1345082; further: nearly all actives have a fitted effect of over 55% in size
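Mouse fibroblast NIH 3T3 cells, 400 per well, received compound via pintool and were incubated for 48 or 72 hr prior to CellTiter-Glo ATP luminescence measurement.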
hNpr1 antagonist – blocks ANP-stimulated signaling of human Npr1 receptor | P16066 | HEK293 hNpr1 GloSensor cGMP, ANP-stimulated luminescence | Potency, µM (doses to about 46.3 µM), for the others: top-dose activity change, negative = inhibition, actives largely listed as inhibitors | hit rate 1.6% among 76,000 | AID 1347048; calls by dose curve; further: nearly all actives have a fitted effect of over 60% in size
Target sequence (P16066 whole entry, looked up): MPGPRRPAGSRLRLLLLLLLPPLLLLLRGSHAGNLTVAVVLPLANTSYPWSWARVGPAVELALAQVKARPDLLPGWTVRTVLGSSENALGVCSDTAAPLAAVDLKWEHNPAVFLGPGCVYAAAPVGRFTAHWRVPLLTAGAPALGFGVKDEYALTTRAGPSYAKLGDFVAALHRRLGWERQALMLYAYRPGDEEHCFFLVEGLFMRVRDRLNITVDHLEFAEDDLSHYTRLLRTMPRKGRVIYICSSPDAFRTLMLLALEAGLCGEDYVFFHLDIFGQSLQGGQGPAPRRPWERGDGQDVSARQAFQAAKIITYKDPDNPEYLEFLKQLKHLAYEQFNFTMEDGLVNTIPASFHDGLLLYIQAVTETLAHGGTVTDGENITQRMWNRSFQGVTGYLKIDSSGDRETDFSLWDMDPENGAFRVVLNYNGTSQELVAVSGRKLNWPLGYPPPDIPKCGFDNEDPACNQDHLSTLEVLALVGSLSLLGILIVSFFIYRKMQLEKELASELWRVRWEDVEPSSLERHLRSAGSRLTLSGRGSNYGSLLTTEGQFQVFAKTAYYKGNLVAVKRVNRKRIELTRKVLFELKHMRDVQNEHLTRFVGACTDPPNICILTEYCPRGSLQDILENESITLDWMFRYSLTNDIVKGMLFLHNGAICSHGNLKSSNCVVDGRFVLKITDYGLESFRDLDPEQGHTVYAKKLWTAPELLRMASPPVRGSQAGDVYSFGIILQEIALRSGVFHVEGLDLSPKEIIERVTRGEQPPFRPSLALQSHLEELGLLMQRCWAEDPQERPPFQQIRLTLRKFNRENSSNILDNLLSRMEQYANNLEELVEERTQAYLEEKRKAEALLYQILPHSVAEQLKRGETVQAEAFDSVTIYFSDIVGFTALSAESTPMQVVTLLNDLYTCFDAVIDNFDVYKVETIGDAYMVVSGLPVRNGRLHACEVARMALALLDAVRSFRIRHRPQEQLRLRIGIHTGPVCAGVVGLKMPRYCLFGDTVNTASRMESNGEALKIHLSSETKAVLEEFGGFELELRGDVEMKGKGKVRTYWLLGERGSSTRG
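Compound pre-incubated 30 min at room temperature on GloSensor-loaded HEK293 cells stably carrying hNpr1 and the pGS-40F cGMP biosensor. Stimulation uses hNppA at 0.1 nM final; luminescence is taken at baseline and 20 min post-agonist.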
The depositor's hits bear a star; i = inactive; ? = inconclusive; . = no result shown; [ ] = remark or other dose. A selection: hits, their analogues and other compounds. The true share with any hit is near 10%. Unless noted, the call rests on the fitted dose curve; in most records, active means well fitted curve in the direction sought with a large enough effect; inconclusive means small, poorly fitted or top-dose-only effect, or another doubt; inactive means no such curve, though single readings can be large; an effect the other way counts as inactive or inconclusive. On the % scale 0 is the no-effect control and ±100 the full control effect; potency means the concentration at half of the fitted maximal effect.

SMILES | GPT2 inhibitor | Luciferase inh | HEK cytotox | 3T3 cytotox | hNpr1 antagonist
CC1=C[C@@H](CN2CCCCC2)[C@H](C(C)C)C[C@H]1Cc1nnc(-c2cncn2C)o1 | i | i | 100µM* | ? | 2%[70.6 µM]
CN(C)c1nccnc1OC1CCN(C(=O)c2ccncc2)C1 (stereo not given) | 2% | i | 0% | i | 0%
Cc1ccc([S+](=O)([O-])N2CCCC(C(=O)N3CCC(N4CCCC4=O)CC3)C2)cc1 (stereo not given) | -19% | . | -30% | ? | .
CC(C)(C)c1ccc(C(=O)Nc2nc3c(s2)C[C@@H]2[C@](C)(CO)[C@H](O)CC[C@@]2(C)[C@@H]3CC(=O)N2CCC(C(N)=O)CC2)cc1 | ? | ? | ? | 28µM* | -8%
Cc1ccc(C2Cn3nnc(C(=O)N4CCN(C(=O)c5cccs5)CC4)c3CO2)cc1 (stereo not given) | i | i | -29% | ? | -26%
COc1ccc(-c2cc(N3CCC(NC(=O)c4ccc(Cl)s4)CC3)n[nH]2)cc1 | 2% | i | 25µM* | ? | -28%
C[C@@H](Nc1ccc(-c2nc(CCCc3ccccc3)no2)cn1)C(N)=O | 4% | i | -6% | -8% | 8%
CNC(=O)[C@@H]1CN(C(=O)Cn2ccnc2C)C[C@H]1c1nc(COC)no1 | 1% | i | 3% | i | 5%
COCCC(=O)NC1CCN(c2cnn(Cc3ccccc3)c(=O)c2)CC1 | -3% | i | -2% | 5% | 6%
COc1ccc(Cl)cc1C(=O)NC1CCN(c2cc(-c3cccs3)[nH]n2)CC1 | -18% | i | ? | 7.9µM* | -22%
CCn1nc(CC(C)C)cc1C(=O)NCC1CCCN(Cc2ccco2)C1 (stereo not given) | i | i | -17% | ? | -3%
Cc1ccc2oc(C(=O)N[C@H]3COC[C@H]3Cc3cc(C)no3)c(C)c2c1 | 2% | i | 1% | -8% | 4%
Cc1ccc(-c2cccc(CN3CCCC3C(=O)NCC(C)C)c2)cc1Cl (stereo not given) | . | . | 40µM* | 35µM* | .
COCCNc1cc(-c2ccnc(SC)n2)c2cc[nH]c2n1 | -13% | i | ? | ? | 6%
Cc1nn(-c2ccccc2)c2c1C(C(C)C)N(C1CN(C(=O)Cc3ccccc3)C1)C2=O (stereo not given) | . | . | 50µM* | ? | .
CN(C)c1cc(=O)c2ccnc(-c3ccc(N4CCOCC4)cc3)c2o1 | 2%[88.5 µM] | 45µM* | i | ? | -1%[70.6 µM]
CC(C)(C)CC(=O)NC[C@H]1OC[C@@H](NC2CCC(F)(F)CC2)[C@@H]1O | i | i | i | i | 0%[70.6 µM]
CCOc1ccccc1C(=O)NC1CCCN(c2cc(-c3ccc(OC)cc3)[nH]n2)C1 (stereo not given) | -17% | i | ? | ? | -20%
O=[S+]1([O-])NCC2(CCN(Cc3c(F)cccc3Cl)C2)Oc2ccncc21 (stereo not given) | 0% | . | 4% | -3% | .
Cc1nn(-c2ccccc2)c2c1C(C(C)C)N(C1CCCN(C(=O)Cc3ccccn3)C1)C2=O (stereo not given) | . | . | ? | -30% | .
Cc1ccc(-c2cn3cc(C(=O)NCCc4ccccc4)nc3s2)cc1 | i | . | -7% | -22% | .
O=C(NCC1CC1)c1nc2sccn2c1Br | i | i | -1%[172 µM] | -13%[138 µM] | 33%[70.6 µM]
COc1ccc(NC(=O)c2ccc3c(c2)C2(CCN(C)C2)CN3Cc2ccccc2)cc1 (stereo not given) | i | i | 71µM* | 50µM* | -4%[70.6 µM]
CCc1cn[nH]c1C1CCCN(C(=O)c2cccnc2SC)C1 (stereo not given) | i | i | i | -5% | 2%
O=C1COCC2(CN1Cc1ccccc1)CN(C(=O)c1cncc(F)c1)C2 | 1%[88.5 µM] | i | ? | i | 4%[70.6 µM]
SMILES | GPT2 inhibitor | Luciferase inh | HEK cytotox | 3T3 cytotox | hNpr1 antagonist
O=C(NCc1ccc2c(c1)OCO2)C1CCN(c2nccc(Nc3ccccc3Cl)n2)CC1 | 0% | . | 28µM* | 35µM* | .
COc1ccccc1CN1Cc2cc(NC(=O)Cc3ccc(F)cc3)ccc2OC(C)C1=O (stereo not given) | i | i | ? | ? | -15%
CN(CC1CCOC1)C(=O)NC1CCCCC1 (stereo not given) | 4% | i | 16% | -8% | 8%
COc1cccc(CC(=O)N2CCCN(C)c3ccccc32)c1 | i | i | ? | -5% | -11%
CN(c1ccccc1)c1ccc2nnc(-c3cc(C(=O)Nc4ccccn4)ccn3)n2n1 | i | i | 56µM* | ? | 3%[70.6 µM]
CC1(COc2ccc(-c3nc(COc4ccccc4)no3)cn2)CCCNC1 (stereo not given) | i | 35µM* | ? | ? | ?
CCN1c2cc(C(=O)Nc3ccc(F)c(Cl)c3)ccc2C(=O)N2CCCCCC21 (stereo not given) | i | i | 16µM* | 32µM* | -7%
O=C1N(Cc2ccc(F)cc2)C[C@H]2CN(Cc3cnc4ccccc4c3)CCN12 | 1%[88.5 µM] | i | ? | 71µM* | ?
O=C(Cc1c[nH]c2ncc(-c3cccnc3)cc12)Nc1ccc(F)cc1 | 0%[88.5 µM] | i | ? | 28µM* | -15%[70.6 µM]
COc1ccccc1-c1ccc2c(C(=O)N3CCC(Cc4ccccc4)CC3)nn(C)c2n1 | i | . | 79µM* | ? | .
Cc1nn(-c2ccccc2)c2c1C(C)N(C1CN(C(=O)c3ccc(C(F)(F)F)cc3)C1)C2=O (stereo not given) | . | . | 40µM* | ? | .
O=C(COc1ccccc1)Nc1ccc([C@@H](O)[C@H]2COCC(=O)N2CCCc2ccccc2)cc1 | -6% | i | 79µM* | ? | 4%
CN1CCC(N2CCCC(NC(=O)c3cnc4ccccc4c3)C2)CC1 (stereo not given) | i | i | -6% | i | 4%
O=C(NCC1CC1)c1ccc2nc(-c3ccccn3)oc2c1 | i | . | 112µM* | ? | .
Cc1ccc(-c2noc([C@@H]3Cc4nc[nH]c4CN3Cc3ccccc3)n2)cc1 | -5%[88.5 µM] | ? | 100µM* | 79µM* | -12%[70.6 µM]
Cc1cc(C)cc(-c2ccc(CN3CCCC(NC(=O)N(C)C)C3)cc2)c1 (stereo not given) | -11% | . | 32µM* | ? | .
COc1ccc(Nc2ccnc(N3CCCC(C(=O)NCC(F)F)C3)n2)cc1 (stereo not given) | -8% | . | ? | ? | .
COc1cccc(CCC(=O)NCCn2ccn3nc(-c4cccc(OC)c4)cc3c2=O)c1 | i | 8.9µM* | ? | ? | -24%
COc1ccc(C)cc1NC(=O)N1CCCC1c1nncn1C1CCCC1 (stereo not given) | -26% | i | 6% | 32µM* | -2%
COc1ccc(Nc2ccnc(N3CCC(C(=O)NC4CCCC4)CC3)n2)cc1 | i | . | ? | 35µM* | .
O=C(Cc1ccc(Cl)cc1)N1CCC2(CC1)NC(=O)N(c1ccccc1Cl)N2 | ? | i | 89µM* | 40µM* | -1%

Source: PubChem BioAssay (National Center for Advancing Translational Sciences (NCATS))
